In all, about 360,000 compounds went through this assay and about 130 (0.036%) were called active. The entries come from a sample that favours actives as a whole. A number with no mark means an inactive call. No stated cut-off is given here; in the data, active means potentiation above about 30%; inactive means the rest.

In PubChem BioAssay AID504651 (National Center for Advancing Translational Sciences (NCATS), 2011) one finds potentiation data, which are given here for 5 compounds.

Chain of D(1A) dopamine receptor (Homo sapiens) (P21728 whole entry, looked up): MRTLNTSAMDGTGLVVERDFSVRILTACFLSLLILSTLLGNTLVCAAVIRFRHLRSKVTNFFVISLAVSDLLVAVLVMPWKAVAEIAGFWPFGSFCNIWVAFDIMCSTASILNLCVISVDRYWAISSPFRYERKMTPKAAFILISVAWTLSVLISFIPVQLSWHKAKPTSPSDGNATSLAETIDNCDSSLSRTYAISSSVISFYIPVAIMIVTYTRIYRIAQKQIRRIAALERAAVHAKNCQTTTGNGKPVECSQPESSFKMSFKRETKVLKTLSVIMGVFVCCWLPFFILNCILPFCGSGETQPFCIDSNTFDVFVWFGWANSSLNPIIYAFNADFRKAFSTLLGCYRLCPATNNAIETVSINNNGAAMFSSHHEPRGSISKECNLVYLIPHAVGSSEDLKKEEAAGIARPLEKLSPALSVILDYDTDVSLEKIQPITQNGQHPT

The assay has as its target D(1A) dopamine receptor (Homo sapiens) (UniProt P21728). The assay can be described thus: Potentiators of Human D1 Dopamine Receptor: qHTS. Further: 0% is about no effect. To be noted: HEK293 TREx D1 cells, calcium flux, dopamine EC20 potentiation; at 10 µM; active compounds read high. An excerpt: Dopamine receptors (DARs) are involved in the etiology and/or therapy of a number of neuropsychiatric and endocrine disorders. For instance, all receptor-based antiparkinsonian drugs work via stimulating the D1 DAR subtype whereas all FDA-approved antipsychotic agents are antagonists of this receptor. […] There are three different types of allosteric modulators that we are seeking, two of which will stimulate or augment receptor signaling, allosteric agonists and potentiators, while the third, allosteric antagonists, will attenuate receptor signaling. The present primary screening assay measures compound potentiation of an EC20 dopamine response by tracking calcium flux in a […], inducible Hek293 Trex D1 cell line.
NIH Chemical Genomics Center [NCGC]
NIH Molecular Libraries Probe Centers Network [MLPCN]
Assay Submitter (PI): David Sibley
Freshly passaged cells are plated in 1536 well black, clear bottom plates at a density of 4000 cells/well in 3 ul of complete media containing 1x tetracycline inducer. After an overnight incubation at 30 C in 5% CO2, cells are loaded with 2 ul of the no wash Calcium Assay Kit (ABD Bioquest) and incubated at room temperature for 30 to 90 minutes. A 10 cycle (1 second/cycle) baseline measurement is taken and then the FDSS online 1536 pintool delivers 23 nl of compound library (as well as dopamine controls) to the plate. The plate is measured for kinetically at 1 cycle/sec for 180 seconds and is considered to be the agonist portion of the assay (eg, compounds which activate a positive calcium response during this portion are flagged as potential agonists). Following the 180 second read, 1 ul of an EC20 of dopamine is delivered by an onboard pipette head. Measurements are taken kinetically for an additional 180 seconds.
For `O=C1C2(Cl)C3(Cl)C4(Cl)C(Cl)(Cl)C5(Cl)C3(Cl)C1(Cl)C5(Cl)C24Cl` (stereo not given), the potentiation is 54.8% (active). For `CNC(=O)O/N=C(\N)Cc1csc2ccccc12`, the potentiation was -9.15%. For `COP(=O)(NS(=O)(=O)c1ccccc1)OC` the value was -2.85%; for `Cc1cccc(-n2c(O)c(C=NC34CN5CN(CN(C5)C3)C4)c(=O)[nH]c2=O)c1`, -1.15%; for `Clc1cccc(Cl)c1Cl`, -1.55%.
